The assay deals with T1, CRBN, Q96SW2.
T1 chain: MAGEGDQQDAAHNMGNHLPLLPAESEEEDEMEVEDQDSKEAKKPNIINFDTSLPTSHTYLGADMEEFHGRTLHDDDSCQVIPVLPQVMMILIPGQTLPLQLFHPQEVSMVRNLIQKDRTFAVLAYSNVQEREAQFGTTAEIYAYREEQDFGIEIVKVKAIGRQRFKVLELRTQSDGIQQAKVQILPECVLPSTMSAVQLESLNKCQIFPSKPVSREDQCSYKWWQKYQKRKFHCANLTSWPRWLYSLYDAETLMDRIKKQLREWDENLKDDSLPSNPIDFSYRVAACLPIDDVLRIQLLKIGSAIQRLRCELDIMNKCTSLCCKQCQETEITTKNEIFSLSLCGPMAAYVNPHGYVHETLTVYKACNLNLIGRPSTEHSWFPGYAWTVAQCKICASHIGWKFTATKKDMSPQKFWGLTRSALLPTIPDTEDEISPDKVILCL
As to the kind of experiment: log2 fold change of degron read counts, EGFP-low vs EGFP+ sorted cells (limma voom), compound-induced degradation; higher = more compound-induced degradation of the degron-EGFP fusion; degrons are variants of IKZF1/3 zinc finger 2; compound dose not given here. Particulars: Jurkat, 18 h.

Where [1] appears, read: compound: compound 19 (5-tert-butyl-thalidomide).
[2] abbreviates: compound: compound 22 (5-morpholino-thalidomide).
Setting [3] is: compound: compound 33 (diphenyl IMiD analogue).

The full ranking holds about 8,300 sequences; the median of “log2 fold change of degron read counts, EGFP-low vs EGFP+ sorted cells (limma voom), compound-induced degradation” is about -1.1, and the highest 2% start at about 3.2. The entries come from a sample that favours the highest values as a whole.
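Note: pooled lentiviral library of zinc finger degron-EGFP fusions in mCherry-positive Jurkat cells, FACS-sorted after compound exposure, with degron abundance counted by next-generation sequencing.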

FQCPICGRGFTQKGNLLRHIKL [46F_47Q_49P_50I_52G_53R_54G_55F_67L_, Q9UKT9]: the “log2 fold change of degron read counts” value is, setting by setting: under setting [1], -0.816; under setting [2], -0.908; under setting [3], -0.112; (compound: thalidomide) 1.8.
In the case of FQCEICGAVFTQKGNLLRHIKL [46F_47Q_49E_50I_52G_53A_54V_55F_67L_, Q9UKT9], the “log2 fold change of degron read counts” value by setting is: under setting [1], 0.132; under setting [2], 2.71; under setting [3], 2.34; (compound: thalidomide) 3.22.
As for FGCDQCGAWFTQKGNLLRHIKL [46F_47G_49D_50Q_52G_53A_54W_55F_67L_, Q9UKT9], the “log2 fold change of degron read counts” value is -2.44 under setting [1], -2.82 under setting [2], -1.38 under setting [3] and -2.3 (compound: thalidomide).
For the sequence FMCEICGHQFTQKGNLLRHIKL [46F_47M_49E_50I_52G_53H_54Q_55F_67L_, Q9UKT9], the “log2 fold change of degron read counts” value reads like this: under setting [1], -3.75; under setting [2], -3.29; under setting [3], -1.95; (compound: thalidomide) -1.87.
As to FCCNQCGRVFTQKGNLLRHIKL [46F_47C_49N_50Q_52G_53R_54V_55F_67L_, Q9UKT9], the “log2 fold change of degron read counts” value by setting is: under setting [1], -2.29; under setting [2], -2.57; under setting [3], -2.1; (compound: thalidomide) -2.12.
FLCNQCGRCFTQKGNLLRHIKL [46F_47L_49N_50Q_52G_53R_54C_55F_67L_, Q9UKT9]: the “log2 fold change of degron read counts” value was -1.41 under setting [1], -1.61 under setting [2], -3.08 under setting [3] and -2.11 (compound: thalidomide).
As to FVCPQCGAIFTQKGNLLRHIKL [46F_47V_49P_50Q_52G_53A_54I_55F_67L_, Q9UKT9], the “log2 fold change of degron read counts” value is -2.01 under setting [1], -1.63 under setting [2], -0.464 under setting [3] and -0.946 (compound: thalidomide).
The corresponding values for FCCDICGASFTQKGNLLRHIKL [46F_47C_49D_50I_52G_53A_54S_55F_67L_, Q9UKT9] are 2.32, 1.84, 0.871 and 0.402.
The corresponding values for FECDICGASFTQKGNLLRHIKL [46F_47E_49D_50I_52G_53A_54S_55F_67L_, Q9UKT9] are 0.774, -2.24, -0.436 and -0.0103.
For FWCDICGASFTQKGNLLRHIKL [46F_47W_49D_50I_52G_53A_54S_55F_67L_, Q9UKT9], the “log2 fold change of degron read counts” value is, setting by setting: under setting [1], 3.28; under setting [2], 3.69; under setting [3], 1.52; (compound: thalidomide) -0.347.
The corresponding values for FDCPICGASFTQKGNLLRHIKL [46F_47D_49P_50I_52G_53A_54S_55F_67L_, Q9UKT9] are 3.04, 1.06, 1.22 and 1.9.
Regarding FKCPICGASFTQKGNLLRHIKL [46F_47K_49P_50I_52G_53A_54S_55F_67L_, Q9UKT9], the “log2 fold change of degron read counts” value under setting [1] is 1.49, the “log2 fold change of degron read counts” value under setting [2] is -0.57, the “log2 fold change of degron read counts” value under setting [3] was -1.45 and the “log2 fold change of degron read counts” value (compound: thalidomide) was 0.422.
For the sequence FQCPICGASFTQKGNLLRHIKL [46F_47Q_49P_50I_52G_53A_54S_55F_67L_, Q9UKT9], the “log2 fold change of degron read counts” value came out at 2.55 under setting [1], 2.88 under setting [2], 2.76 under setting [3] and 3.79 (compound: thalidomide).
For the sequence FQCDICGASFTQKGNLLRHIKL [46F_47Q_49D_50I_52G_53A_54S_55F_67L_, Q9UKT9], the “log2 fold change of degron read counts” value was found to be 1.07 under setting [1], 1.92 under setting [2], 1.15 under setting [3] and 2.99 (compound: thalidomide).
Turning to FYCPICGASFTQKGNLLRHIKL [46F_47Y_49P_50I_52G_53A_54S_55F_67L_, Q9UKT9], the “log2 fold change of degron read counts” value was determined as 3.25 under setting [1], 3.43 under setting [2], 2.54 under setting [3] and 1.24 (compound: thalidomide).
FNCPICGASFTQKGNLLRHIKL [46F_47N_49P_50I_52G_53A_54S_55F_67L_, Q9UKT9]: the “log2 fold change of degron read counts” value worked out at 2.84 under setting [1], 1.58 under setting [2], 1.33 under setting [3] and 0.876 (compound: thalidomide).
Taken in the same sequence, the figures for FWCPICGASFTQKGNLLRHIKL [46F_47W_49P_50I_52G_53A_54S_55F_67L_, Q9UKT9] were 3.29, 3.64, 2.28 and 1.35.
Turning to FLCPICGASFTQKGNLLRHIKL [46F_47L_49P_50I_52G_53A_54S_55F_67L_, Q9UKT9], the “log2 fold change of degron read counts” value reads like this: under setting [1], 1.51; under setting [2], 0.569; under setting [3], 1.64; (compound: thalidomide) 1.57.
The corresponding values for FACNQCGHQFTQKGNLLRHIKL [46F_47A_49N_50Q_52G_53H_54Q_55F_67L_, Q9UKT9] are -2.48, -3.06, -3.27 and -2.92.
Consider FRCNVCGAQFTQKGNLLRHIKL [46F_47R_49N_50V_52G_53A_54Q_55F_67L_, Q9UKT9], for which the “log2 fold change of degron read counts” value runs as follows: under setting [1], -1.54; under setting [2], -1.19; under setting [3], -0.656; (compound: thalidomide) -0.561.
For the sequence FNCPICGHYFTQKGNLLRHIKL [46F_47N_49P_50I_52G_53H_54Y_55F_67L_, Q9UKT9], the “log2 fold change of degron read counts” value was -1.6 under setting [1], -1.7 under setting [2], -1.47 under setting [3] and -1.44 (compound: thalidomide).
In the case of FFCSVCGHKFTQKGNLLRHIKL [46F_47F_49S_50V_52G_53H_54K_55F_67L_, Q9UKT9], the “log2 fold change of degron read counts” value is -1.05 under setting [1], -2.36 under setting [2], -2.5 under setting [3] and -2.6 (compound: thalidomide).
For FCCSVCGHVFTQKGNLLRHIKL [46F_47C_49S_50V_52G_53H_54V_55F_67L_, Q9UKT9], the “log2 fold change of degron read counts” value by setting is: under setting [1], -1.81; under setting [2], -2.39; under setting [3], -2.47; (compound: thalidomide) -2.11.
For FTCPICGASFTQKGNLLRHIKL [46F_47T_49P_50I_52G_53A_54S_55F_67L_, Q9UKT9], the “log2 fold change of degron read counts” value amounted to 2.17 under setting [1], 3.02 under setting [2], 2.88 under setting [3] and 3.23 (compound: thalidomide).
Take FFCPICGASFTQKGNLLRHIKL [46F_47F_49P_50I_52G_53A_54S_55F_67L_, Q9UKT9]: the “log2 fold change of degron read counts” value is, setting by setting: under setting [1], 3.26; under setting [2], 3.18; under setting [3], 2.18; (compound: thalidomide) 1.74.
The corresponding values for FGCPICGASFTQKGNLLRHIKL [46F_47G_49P_50I_52G_53A_54S_55F_67L_, Q9UKT9] are 3.27, 2.28, 2.49 and 1.31.
Turning to FHCPICGASFTQKGNLLRHIKL [46F_47H_49P_50I_52G_53A_54S_55F_67L_, Q9UKT9], the “log2 fold change of degron read counts” value by setting is: under setting [1], 2.77; under setting [2], 2.54; under setting [3], 2.08; (compound: thalidomide) 0.926.
The corresponding values for FFCNICGASFTQKGNLLRHIKL [46F_47F_49N_50I_52G_53A_54S_55F_67L_, Q9UKT9] are 2.16, 2.55, 1.2 and -0.157.
